Measurements as given in PubChem BioAssay (NCI).
This is part of a sample that, as a whole, favours compounds with a hit. Of some 83,000 tested, about 20% had one in any assay.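 Treatment: one concentration, 48 hours, 96-well format. Scoring: percent growth, with anything below 10 considered active.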 Values without a mark were called inactive. Calls of active or inactive are those of the source.

System: HS 578T breast
Experiment: NCI-60 one-dose screen, 48 h (100 = growth as untreated, 0 = no growth, -100 = all killed)
Details: 10 µM unless noted

Row | Structure (SMILES) | growth
1 | COc1ccc(/C=N/NC(=O)Cn2c(-c3ccc(S(C)(=O)=O)cc3)nc3ccccc32)cc1 | 92.4%
2 | CN(C)CCCn1c2c(c3ccncc3c1=O)C(=O)c1ccccc1-2 | 19.8%
3 | OC1(c2ccccc2)c2ccccc2N(c2ccccc2)c2ccc(Cl)cc21 (centres undefined) | 4.35% (active)
4 | CC1(/C=C/c2ccc(-c3ccccc3)cc2)CCn2cnc3ncnc(c32)N1O (centres undefined) | 55.5%
5 | C=C1C(=O)O[C@H]2[C@H]1CC/C(COC(=O)/C=C\C(=O)NCc1ccc(Cn3c(=O)sn(CCCCl)c3=O)cc1)=C\CC[C@@]1(C)O[C@@H]21 | 88.8%
6 | C#Cc1cccc(NC(=O)C2CCCCN2C(=O)CCl)c1 (centres undefined) | -22.1% [8.25 µM] (active)
7 | O=C1CCCC1[n+]1ccccc1 (centres undefined) | 114%
8 | N#C/C(=C\c1ccc(-c2cccc(Cl)c2)o1)C(=O)Nc1ncc(Cc2ccc(Cl)cc2)s1 | 24.4%
9 | O=S(O)c1cc(Cl)cc(Cl)c1OCc1ccccc1 | 95.4%
10 | O=C(C1=Cc2cc3ccccc3n2Cc2cnnn21)c1ccc(F)cc1 | 90.8%
11 | CC(C)Cc1nc(Nc2ccccc2)[nH]c(=O)c1C#N | 36.2%
12 | C[N+]1=C(/C=C/c2ccccc2Cl)C(C)(C)c2ccccc21 | 102%
13 | CSc1ccc(N2C(=N)C(=S)N(c3ccc(C)cc3)C2=O)cc1 | 96%
14 | CC[C@H](Nc1nc(N)nc(C)c1C#N)c1nc2cccc(CN(C)c3ncc(C(=O)NO)cn3)c2c(=O)n1-c1ccccc1 | 8.03% (active)
